# According to PubChem BioAssay AID504423 (Broad Institute, 2011):
# In all, about 340,000 compounds went through this assay and about 260 (0.076%) were called active. This is one part of a sample in which actives are shown more often than they occur.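 Rule for the calls: active = highest replicate inhibition at or above 60% at 9 µM, even if other replicates fall short; inactive = all replicates below 60% inhibition.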
# Test system: Kaposi's sarcoma herpesvirus LANA C-terminal domain (residues 932-1162) DNA binding
# Test: blockers of LANA C-terminal domain DNA interaction – biochemical, fluorescence polarization, FAM-LBS DNA, MBP-C-LANA, single point, primary screen (AID 504423);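 note: 0% = neutral control wells and 100% = 4 µM acridine orange control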
# Settings: at 9 µM, active compounds read high
row,SMILES,inhibition
1,O=C(CNCc1ccc(Cl)cc1)Nc1cccc(C(=O)O)c1,0.621% (inactive)
2,COc1ccc(CN2CCN(Cc3ccc(OC)c(OC)c3OC)CC2)cc1,79% (active)
3,CCOC(=O)CC(NC(=O)C1c2ccccc2Oc2ccccc21)c1ccc(C)cc1 (centres undefined),1.2% (inactive)
4,CCC(Sc1nncn1C)C(=O)Nc1nnc(-c2ccc(Cl)cc2)s1 (centres undefined),-3.46% (inactive)
5,CCC(C)(C)c1ccc(OCC(=O)N(C)C)c(C(C)(C)CC)c1,1.97% (inactive)
6,COc1cccc(N2CC(NS(=O)(=O)c3ccc(Cl)cc3)CC2=O)c1 (centres undefined),-1.06% (inactive)
7,COc1ccc(NC(=O)C(CC(C)C)NS(=O)(=O)c2ccc3c(c2)CCN3C(C)=O)cc1OC (centres undefined),1.56% (inactive)
8,O=C(c1ccccc1)N1CCC(CC2CC(c3ccc(Cl)cc3)=NO2)(C(=O)NCC2CCCCC2)CC1 (centres undefined),2.87% (inactive)
9,Cc1ccc(N2CCN(C(=O)c3cccs3)CC2)c(C)c1,0.336% (inactive)
10,Cc1cc(C)c(CN2CCN(C(=O)Cn3ccc(NC(=O)OCc4ccccc4)nc3=O)CC2)c(C)c1,1.66% (inactive)
11,C=CCN(Cc1nc(-c2cc(OC)c3c(c2)OCO3)oc1C)C1CCS(=O)(=O)C1 (centres undefined),-0.881% (inactive)
12,CCCN(CCC)C(=O)C1c2ccccc2Oc2ccccc21,88.3% (active)
13,CC(=O)Oc1cc2c(C(=O)NCCN3CCOCC3)c(C)oc2c2ccccc12,-0.716% (inactive)
14,CCOC(=O)C1=C(O)/C(=C/c2cc(C)n(-c3ccccc3)c2C)N=C1C,73.6% (active)
15,O=C(CN(c1ccc2c(c1)OCCO2)S(=O)(=O)c1ccccc1)Nc1ccc2c(c1)OCO2,-0.247% (inactive)
16,CC1CCN(C(=O)c2ccccc2NC(=O)Cc2ccccc2)CC1,2.17% (inactive)
17,COc1ccc(C(=O)Nc2ccc(C(=O)NCC3CCCO3)cc2)c(OC)c1OC (centres undefined),2.3% (inactive)
18,CCOC(=O)C1=C(O)/C(=C/c2ccc(OCC(=O)Nc3ccc(C)cc3)cc2)N=C1C,0.825% (inactive)
19,COc1cccc(COC(=O)C2CCN(S(=O)(=O)c3ccc(Cl)cc3)CC2)c1OC,0.51% (inactive)
20,O=C(c1ccc(=O)oc1)N1CCC(C(O)(c2ccccc2)c2ccccc2)CC1,1.16% (inactive)
21,COc1ccc2c(c1)c1ncn(Cc3ccccn3)c(=O)c1n2C,-1.99% (inactive)
22,O=C1OC(Cc2ccccc2)C(c2ccccc2)C1=O (centres undefined),0.23% (inactive)
23,CCOC(=O)c1sc(/N=C/Nc2nc(C)c(C(=O)OCC)s2)nc1C,-0.364% (inactive)

row,SMILES,inhibition
1,CCCn1nc(NC(=O)C(C)C)c2cc3cc(OC)ccc3nc21,-1.15% (inactive)
2,COc1cc(OC)c(NS(=O)(=O)c2cn(C)cn2)cc1Cl,0.525% (inactive)
3,CCC(C)(C)NC(=O)C(c1ccccn1)N(C(=O)c1csnn1)c1ccccc1 (centres undefined),-0.461% (inactive)
4,CCCn1c(N)c(C(=O)CSc2nnc3n2CCCCC3)c(=O)[nH]c1=O,-2.38% (inactive)
5,COc1cccc(CNC(=O)C2CCCN(c3ncnc4c3nc3n4CCCCC3)C2)c1 (centres undefined),0.109% (inactive)
6,O=C(c1ccco1)N(Cc1nc2ccccc2c(=O)[nH]1)C1CCCC1,1.54% (inactive)
7,C=CC1=C(C(=O)O)N2C(=O)[C@@H](NC(=O)/C(=N\OCC(=O)O)c3csc(N)n3)[C@H]2SC1,22.9% (inactive)
8,Cc1ccc(S(=O)(=O)/N=C(\N)c2ccc(F)cc2)cc1,-0.0435% (inactive)
9,Cc1cccc(-c2nc3c(c(SCC(=O)N4CCOCC4)n2)CCCC3)c1,-0.478% (inactive)
10,CC(C)n1c(=S)[nH]c2cc(C(F)(F)F)ccc21,-0.144% (inactive)
11,COc1ccc(C2c3ccc(O)cc3Oc3ncn(CCCO)c(=N)c32)cc1OC (centres undefined),90.6% (active)
12,Cc1nc2ccc(NC(=O)N3CCC(c4ccccc4)C3)cc2nc1C (centres undefined),-3.95% (inactive)
13,CCCCn1nc(C(=O)Nc2ccc(S(=O)(=O)Nc3ncccn3)cc2)c2ccccc2c1=O,4.67% (inactive)
14,COc1ccccc1N1CCN(Cc2ccc(OC)c3ccccc23)CC1,-3.69% (inactive)
15,CCCn1c(N)c(C(=O)CSc2nnc(-c3cccnc3)n2-c2ccc(C)cc2C)c(=O)[nH]c1=O,0.224% (inactive)
16,Fc1ccccc1Cc1ccc(Cl)nn1,-0.587% (inactive)
17,CCN(CC(=O)NC1CCS(=O)(=O)C1)S(=O)(=O)c1ccccc1 (centres undefined),-1.52% (inactive)
18,O=C1COc2c1ccc(O)c2O,105% (active)
19,C[C@H](CO)N1C[C@H](C)[C@H](CN(C)C(=O)Nc2ccc(C(F)(F)F)cc2)Oc2c(NC(=O)c3ccncc3)cccc2C1=O,-3.26% (inactive)
20,CCC(Cc1ccccc1)NC(=O)C1CCCCC1 (centres undefined),1.4% (inactive)
21,COC1=C/C(=C/c2c(N)n3nc(CC(=O)N4CCOCC4)sc3nc2=O)C=CC1=O,32.7% (inactive)
22,CCOc1ccccc1N1CCN(C(=O)c2ccc3[nH]c(C)c(C)c3c2)CC1,-1.79% (inactive)
23,CC1(C)N=C(c2ccccn2)C(C)(C)N1O,0.432% (inactive)

row,SMILES,inhibition
1,COC(=O)[C@@H](NC(=O)NCc1cccc(OC)c1)C(C)C,1.36% (inactive)
2,Oc1ccc(-c2nc3ccccc3nc2-c2ccc(O)cc2O)c(O)c1,2.95% (inactive)
3,Cc1c(C=O)n(C)n(-c2ccccc2)c1=O,0.314% (inactive)
4,CC(C)c1ccc(C=NNc2ccc([N+](=O)[O-])cn2)cc1,-4.43% (inactive)
5,NC(N)=NCCCc1cn(CC(=O)N2CCNCC2)nn1,-0.256% (inactive)
6,COC(=O)C[n+]1cccc2ccccc21,70.1% (active)
7,CCOc1ccc(CN2CCC(n3nccc3NC(=O)C3CC3)CC2)cc1CO,1.61% (inactive)
8,Cc1ccccc1CN1C[C@@H]2C[C@@H](c3cn(C)nc3-c3ccccc3)N3CCC[C@@]23C1=O,-1.95% (inactive)
9,Cc1cc(C)nc(NNC2=CC(=O)CC(C)(C)C2)n1,2.32% (inactive)
10,COC(=O)c1ccc([C@@H](O)[C@H](C)C(=O)CC(=O)OC(C)(C)C)cc1,2.15% (inactive)
11,O=C(COC(=O)COc1cccc(F)c1)NCC1CCCCC1,-1.07% (inactive)
12,CCN(CC)CCCC(C)n1c2nc(=O)[nH]c(=O)c-2nc2cc(Cl)ccc21 (centres undefined),167% (active)
13,COc1ccc(/C=N/NC(=O)Cn2cc(C(F)(F)F)ccc2=O)cc1,0.0809% (inactive)
14,O=C(CSc1ccsc1[N+](=O)[O-])N1CCCCC1,1.32% (inactive)
15,CN(C)/C=C(/C(=O)c1ccccc1Cl)S(C)(=O)=O,0.122% (inactive)
16,O=C1C=C(c2cccc(Cl)c2O)C[C@@H](c2ccc(F)cc2)C1,0.749% (inactive)
17,CC12CCC(C(=O)N(CCC#N)CCC#N)(CC1=O)C2(C)C (centres undefined),0.103% (inactive)
18,CS(=O)(=O)N1CCC(C(=O)N2CCN(c3ccccc3)CC2)CC1,-0.437% (inactive)
19,Cc1cc(C)c(S(=O)(=O)c2ccc(F)cc2C)c(=O)[nH]1,-0.026% (inactive)
20,Cc1c(N=Nc2ccc(N(C)C)cc2)c(=O)n(-c2ccccc2)n1C,-5.21% (inactive)
21,Cc1ccccc1OCC(=O)NNC(=O)c1cc(S(=O)(=O)N(C)C)ccc1N1CCCC1,-0.594% (inactive)
22,O=C(Nc1ccc2sc3ccccc3c(=O)c2c1)c1ccccc1Cl,-0.526% (inactive)
23,O=c1[nH]nc(SCCS(=O)(=O)c2ccc(F)cc2)n1-c1ccccc1C(F)(F)F,-0.936% (inactive)

row,SMILES,inhibition
1,COC(=O)C1=C(O)/C(=C/c2ccc(OCC(=O)Nc3ccccc3)cc2)N=C1C,0.272% (inactive)
2,COc1ccc(NS(=O)(=O)c2ccc(C)c(C(=O)N(C)Cc3ccc(OC)cc3OC)c2)cc1,28.6% (inactive)
3,COCCNC(=O)C1CCN(S(=O)(=O)c2ccc3c(c2)OCCO3)CC1,-0.000473% (inactive)
4,O=C1CCCc2c1[nH]c1ccc(Br)cc21,-0.926% (inactive)
5,Cc1ccc(S(=O)(=O)n2oc(=O)c(C3CCCCC3)c2N)cc1,-3.57% (inactive)
6,CCOc1ncccc1C(=O)NCCc1ccc(OC)cc1,0.452% (inactive)
7,COc1ccc(C2C(C#N)=C(N)Oc3cc(N)ccc32)cc1OC (centres undefined),-0.0442% (inactive)
8,CCCN(CC(=O)Nc1ccccc1C)C(=O)c1ccc(OCC(=O)N2CCOCC2)c(OCC)c1,0.13% (inactive)
9,CCCN(C(=O)COC(=O)CNS(=O)(=O)c1ccc(NC(C)=O)cc1)C1CCS(=O)(=O)C1 (centres undefined),-0.76% (inactive)
10,COc1cccc2c1C(=O)c1c(O)c3c(c(O)c1C2=O)CC(O)(C(C)=NNC(=O)c1ccc(Cl)c(Cl)c1)CC3OC1CC(N)C(O)C(C)O1 (centres undefined),102% (active)
11,Cn1cc(S(=O)(=O)N2CCC(Cc3ccccc3)CC2)c(=O)n(C)c1=O,1.59% (inactive)
12,CCC1C(=O)NCCN1C(=O)c1ccc2nc(Cc3ccc(OC)cc3)oc2c1 (centres undefined),-0.899% (inactive)
13,Cc1cc(C)n2nc(C(=O)OCC(=O)N(C)CC(=O)Nc3ccc(F)cc3)nc2n1,0.686% (inactive)
14,COc1ccccc1-c1c(C#N)c(N)nc2c1CCC2,1.17% (inactive)
15,CC(C)n1c(NCc2c[nH]c3ccccc23)nc2ccccc21,-1.36% (inactive)
16,CC1(c2nnc(-c3ccncc3)o2)CC(c2cccnc2)=NO1 (centres undefined),-1.07% (inactive)
17,c1ccc2c(NC3C4CC5CC(C4)CC3C5)nc(N3CCOCC3)nc2c1 (centres undefined),0.795% (inactive)
18,Cc1nc(NC(=O)CCC(=O)O)sc1C(=O)N(C)C,-0.461% (inactive)
19,O=C(NCc1ccncc1)c1cccc(NS(=O)(=O)c2ccc(F)c(F)c2)c1,-0.916% (inactive)
20,COC(=O)Cc1c(-c2[nH]c3ccccc3c2CC(=O)OC)[nH]c2ccccc12,1.73% (inactive)
